A selection: hits, their analogues and other compounds. The true share with any hit is near 12%.
G9a block – blocks human histone lysine methyltransferase G9a; AID 504332; Potency, µM (titrated, usually from 102 µM), inactives show at the top dose activity, negative = inhibition, hits mostly inhibitors; G9a H3K9 monomethylation, AlphaScreen, 2 h; Q96KQ7; 350,000 compounds, 8.8% hits; further: potency means the concentration at half of the fitted maximal effect; on the % scale 0 is the no-effect control and ±100 the full control effect; nearly all actives have a fitted effect of over 75% in size
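G9a (20 nM) was preincubated 15 min with compound, then reacted 2 h at room temperature with 500 nM biotin-H3K9 peptide and 20 µM SAM. Monomethyl-H3K9 detected by AlphaScreen using anti-H3K9me1 antibody.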
PLK1 PBD inh – inhibitors of human PLK1 polo-box domain binding. P53350. Plk1 PBD binding of FITC phosphopeptide, fluorescence polarization. Potency, µM, for the others: max response, negative = inhibition, usual class: inhibitors. 360,000 compounds, 2.8% hits; further: potency means the concentration at half of the fitted maximal effect; series mostly up to about 57 µM; on the % scale 0 is the no-effect control and ±100 the full control effect; nearly all actives have a fitted effect of over 65% in size
HP1b chromo inh – HP1-beta chromodomain-methylated histone interaction inhibition | P83916 | AlphaScreen HP1-beta / biotin-H3K9me3 peptide binding | Potency, µM (highest dose often 114 µM), without a hit: at the highest dose activity change, negative = inhibition, actives largely listed as inhibitors | 390,000 compounds, 0.56% hits; further: potency means the concentration at half of the fitted maximal effect; nearly all actives have a fitted effect of over 70% in size
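HP1-beta protein (50 nM final) preincubated 30 min at room temperature with biotinylated H3(1-18)K9me3 peptide (50 nM) in PBS pH 7.4, 0.01% Tween-20, then compound added for 30 min. AlphaScreen streptavidin donor/nickel chelate acceptor beads (10 ug/mL final), 30 min dark, luminescence read.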
JMJD2A Tudor – inhibitors of human JMJD2A Tudor domain | O75164 | AlphaScreen JMJD2A-Tudor / H3K4me3 peptide binding | Potency, µM (series often up to 114 µM), without a hit: top-dose activity change, negative = inhibition, hits mostly inhibitors | 390,000 compounds, 4.4% hits | AID 504339; further: potency means the concentration at half of the fitted maximal effect; on the % scale 0 is the no-effect control and ±100 the full control effect; nearly all actives have a fitted effect of over 50% in size
BAZ2B block – inhibitors of human BAZ2B bromodomain; AlphaScreen BAZ2B-H3K14Ac peptide displacement; Potency, µM (titrated, usually from 114 µM), for inactives: at the top dose activity change, negative = inhibition, hits mostly inhibitors; 360,000 compounds, 4.4% hits; further: potency means the concentration at half of the fitted maximal effect; on the % scale 0 is the no-effect control and ±100 the full control effect; nearly all actives have a fitted effect of over 60% in size
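Multi-concentration screen (max 110 uM) measuring displacement of acetylated histone H3 peptide from BAZ2B by AlphaScreen, using 50 nM protein, 50 nM peptide and 10 ug/mL streptavidin donor plus Ni-chelate acceptor beads.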
PI5P4K alpha inh – blocks human PI5P4K alpha kinase activity | P48426 | PI5P4Kalpha enzyme, ADP-Glo luminescence, 60 min; hits give low values | max response, % | 330,000 compounds, 1.2% hits | AID 652105; active means max response of -50% or lower; inconclusive means between -30% and -50%; inactive means -30% or higher; further: value at the top dose of about 77 µM; on the % scale 0 is the no-effect control and ±100 the full control effect
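Quantitative HTS of the MLSMR library against PI5P4Kalpha with substrate. ATP added last at 5 microM final; room temperature, 60 minutes. Remaining ATP depleted, ADP converted and read as luminescence.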
Active calls of the source: *; ? = inconclusive; nt = no result shown; [ ] = another dose, or the depositor's remark. Unless noted, the call rests on the fitted dose curve; in most records, active means well fitted curve in the direction sought with a large enough effect; inconclusive means small, poorly fitted or top-dose-only effect, or another doubt; inactive means no such curve, though single readings can be large; an effect the other way counts as inactive or inconclusive.

SMILES	G9a block	PLK1 PBD inh	HP1b chromo inh	JMJD2A Tudor	BAZ2B block	PI5P4K alpha inh
Cc1oc2c(c1C(=O)c1ccccc1)C(=O)C(=O)c1ccccc1-2	?	?	-29%	?	45µM*	-10
O=C(c1ccccc1O)N(Cc1cccs1)Cc1cccs1	nt	nt	nt	-22%	nt	nt
Cc1ccc(NC(=O)CSCC(=O)Nc2ccc(N3CCOCC3)c(Cl)c2)cc1	1%[12.7 µM]	-10%	13%	-23%	47%	-1
COc1ccc(C(O)c2nc(-c3ccc4ccccc4c3)cs2)cc1 (configuration not stated)	nt	5%	nt	nt	nt	7
O=C(NCc1cccc(Cl)c1)c1cnc(N2CCCCC2)c2ccccc12	46%[59 µM]	nt	64%[57 µM]	17%	27%	nt
OCCN(CCO)c1nc(N2CCCCC2)c2nc(N(CCO)CCO)nc(N3CCCCC3)c2n1	22µM*	12µM*	22%	-24%	?	-4
CCN(CC)CCN1C(=O)C(=O)/C(=C(/O)c2ccc3c(c2)CC(C)O3)C1c1ccc(OC)cc1 (configuration not stated)	50µM*	1%	9%	?	-23%	1
O=[N+]([O-])c1cccnc1N1CCC(c2cc(-c3cccc(C(F)(F)F)c3)n[nH]2)CC1	?	-20%	?	-15%[11.4 µM]	35µM*	3
Cc1ccc(OCCSc2nc3ccccc3n2CC(=O)N2CCCCC2)cc1C	13µM*	nt	-1%	-33%	-35%	nt
COc1ccc2cc(C(c3nnnn3Cc3ccccc3)N3CCCCCC3)c(=O)[nH]c2c1 (configuration not stated)	13µM*	-16%	29%	-17%	-2%	-10
COc1ccccc1NC(=O)CSc1nnc(C2CCCCC2)o1	?	2%	43%	-9%	-1%	0
CC(=O)OC1CC2C(C)(C)C(=O)C3OC3[C@]2(C)C2CC[C@@]3(C)C(c4ccoc4)OC(=O)C4OC43[C@]12C (some centres not stated)	-18%[2.33 µM]	nt	nt	nt	nt	nt
Cc1nc(SCc2nc3cc(Cl)c(F)cc3[nH]2)c2oc3ccccc3c2n1	nt	nt	40%	-19%	nt	nt
CC1=C(c2ccc(C)c(C)c2)S(=O)(=O)N=C1N1CCC(C(=O)NCCc2ccco2)CC1	8%[59 µM]	nt	?	-24%	-17%	nt
COC(=O)c1ccc(NC(=O)Cn2c([N+](=O)[O-])cnc2C)cc1	nt	30µM*	19%	-29%	9%	4
CCCN(CCC)CC(C)(C)NS(=O)(=O)c1ccc(Cl)cc1	?	0%	?	2.5µM*	?	4
CN1CCc2c(sc3nc(SCC(=O)N4CCOCC4)n(-c4ccc(Cl)cc4)c(=O)c23)C1	71µM*	-24%	5%	-25%	?	-2
O=C(O)c1ccc(N2C(=O)c3[nH]nc(-c4ccccc4)c3C2c2cccc(F)c2)cc1 (configuration not stated)	10%[59 µM]	nt	35%	-2%	nt	nt
O=S(=O)(c1cccc(-c2n[nH]c(=S)n2C2CCCC2)c1)N1CCOCC1	10µM*	-8%	12%	4µM*	nt	-9
CCCN(CCC)S(=O)(=O)c1ccc(C(=O)OCCN2C(=O)c3cccc4c(N5CCOCC5)ccc(c34)C2=O)cc1	85%	15µM*	69%	23%	24%	-5
O=C(c1ccc(Cl)cc1)c1cnc(Nc2ccccc2Cl)s1	nt	-4%	30%	1%	-4%	nt
CCCOC(=O)Nc1nc2ccccc2o1	50µM*	4%	10%	?	79µM*	0
CC(=O)c1cccc(S(=O)(=O)NC2CCSc3ccccc32)c1 (configuration not stated)	28µM*	27µM*	12%	?	-16%	-22
O=C(CCc1nc2ccccc2c(=O)[nH]1)N1CCN(S(=O)(=O)c2ccc(Cl)c(C(F)(F)F)c2)CC1	13%[59 µM]	-3%	14%	-9%	11%	1
Cc1noc(C)c1S(=O)(=O)NC(=O)C1(C)CCN1C(=O)Cc1ccc(-c2ccccc2)cc1 (configuration not stated)	nt	-6%	nt	nt	nt	-1
CCOC(=O)CNC(=O)C1Cc2ccccc2CN1S(=O)(=O)c1cccs1 (configuration not stated)	-4%	-16%	1%	-14%	-3%	-5
O=C(Nc1ccc(F)cc1F)c1ccc(-n2cccn2)nc1	-3%	-2%	30%	?	-3%	-7
CN(C)c1cc(-c2ccc(Br)cc2)oc(=O)c1Cl	50µM*	1%	15%	-9%	?	8
Cc1nc(N)sc1N=Nc1ccccc1C(F)(F)F	40µM*	-7%	35µM*	50µM*	28µM*	11
